“And” between values parts separate entries of the source, which are not always exact repeats. Equal values may be shown once. Results filed as inconclusive are left out. The source made the active and inactive calls.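 How the source made its calls, unless noted: active means normalized viability below 100% at a tested concentration; inactive means the rest.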
Assays:
[1] = circadian clock period modulators, cell-based, LOPAC library, luminescence reporter (AID 2774; call rule not given here;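 further: values are relative to mean of DMSO wells on each plate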); conditions: circadian reporter cells, at 7 µM, actives lie on both sides
[2] = tested on: Hepatitis C virus NS3 helicase; experiment: HCV NS3 helicase inhibitors, primary screen, biochemical, fluorescence polarization, LOPAC1280 library (AID 687035; in the data active means inhibition above about 37%); conditions: Purified HCV NS3 helicase, Cy5-dT15 ssDNA binding fluorescence polarization; stronger effect = higher value; concentration not given here
[3] = Cy5 fluorescence quenching or enhancement artefacts, artefact control for HCV NS3 helicase inhibitor project, biochemical, LOPAC1280 (AID 687037; call rule not given here); conditions: Cy5-DNA-NS3h complex fluorescence interference counterscreen
[4] = tested on: Aerobactin synthetase IucA (Klebsiella pneumoniae); experiment: IucA aerobactin synthetase inhibitors, biochemical, Tocris library, absorbance (AID 1345561; call rule not given here;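 further: 100% = enzyme without compound and 0% = no enzyme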); conditions: purified IucA enzyme assay, absorbance (OD) read-out; stronger effect = lower value;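 tested at 8 µM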
[5] = growth inhibition of DIPG glioma cells, dose response, cell-based, SU-DIPG-XIII, MIPE4.0, CellTiter-Glo, qHTS (AID 1347061; cut-off not given, nearly all actives have AC50 up to about 37 µM;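 further: cells exposed to compound for 48 hours before readout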); conditions: SU-DIPG-XIII viability, CellTiter-Glo ATP luminescence
[6] = growth inhibition of DIPG glioma cells, dose response, cell-based, JHH-DIPG-1, MIPE4.0, CellTiter-Glo, qHTS (AID 1347062; cut-off not given, nearly all actives have AC50 up to about 27 µM;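 on AC50: cells exposed to compound for two days before readout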); conditions: JHH-DIPG-1 viability, CellTiter-Glo ATP luminescence
[7] = growth inhibition of DIPG glioma cells, dose response, cell-based, SU-DIPG-IV, MIPE4.0, CellTiter-Glo, qHTS (AID 1347063; cut-off not given, nearly all actives have AC50 up to about 30 µM;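 further: compound exposure lasted 48 hours before the viability readout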); conditions: SU-DIPG-IV viability, CellTiter-Glo ATP luminescence
[8] = SU-DIPG-VI glioma cell viability, MIPE4.0 library, CellTiter-Glo luminescence, qHTS (AID 1347066; cut-off not given, nearly all actives have AC50 up to about 30 µM;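 further: cells exposed to compound for 48 hours before readout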); conditions: CellTiter-Glo ATP luminescence
[9] = sensitizers of A549 cells to miR-34 induction, primary screen, imaging, A549 dox-inducible miR-34, nuclei and caspase counts (AID 1347080;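 active means compounds whose cell count with miR-34 switched on is under 0.7 times the count with it off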); conditions: A549 miR-34 inducible, Hoechst nuclei count, 48 h
[10] = phospholipid biosynthesis inhibitors in animal cells, primary screen, cell-based, LOPAC library, screen 4 (AID 1347384; call rule not given here); conditions: phospholipid biosynthesis inhibition screen, at 10 µM
[11] = survival rescue of mitochondrial mutant cells in low glucose, primary screen, MELAS cybrids, Rieske KO mouse fibroblasts, CellTiter-Glo (AID 1508586;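 active means mean z-score across replicates of 1.96 or higher in either the MELAS or the Rieske mutant cell line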;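 further: z relative to plate mean and SD of compound and empty wells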)
[12] = viability rescue of complex I mutant cybrids, primary screen, cell-based, galactose medium, ATP luminescence (AID 1645843;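 active means z-score of at least 1.8 in each of two replicates, scored against plate mean and spread of sample wells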;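 further: positive z means more ATP and so rescue of galactose-driven cybrid death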); conditions: complex I mutant cybrid cells, 72 h, stronger effect = higher value
[13] = liver-stage malaria parasite growth inhibition, primary screen, cell-based, HepG2, luciferase luminescence, HepG2 viability (AID 624349; in the data active means parasite load remaining mostly below about 12%, no sharp cut-off; inactive means mostly above about 10%;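 further: 100% = mean of DMSO negative control wells on the same plate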); conditions: P. berghei liver stage in HepG2, luciferase luminescence, concentration not given here; parasite load remaining: stronger effect = lower value; viability: measured here: HepG2 viability without parasites
[14] = viability loss in pontine glioma line – cell-based, SU-DIPG-XXV, MIPE5.0, CellTiter-Glo, qHTS, dose response (AID 1347065; cut-off not given, nearly all actives have AC50 up to about 26 µM;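 further: cells exposed to compound for 48 hours before ATP readout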); conditions: CellTiter-Glo ATP luminescence
[15] = JHH-DIPG-1 glioma cell viability, MIPE5.0 library, CellTiter-Glo luminescence, qHTS (AID 1347067; cut-off not given, nearly all actives have AC50 up to about 26 µM;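 further: cells exposed to compound for 48 hours before readout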); conditions: JHH-DIPG-1 glioma viability, CellTiter-Glo ATP luminescence
[16] = SU-DIPG-XXV glioma cell viability, MIPE5.0 library, qHTS (AID 1347068; cut-off not given, nearly all actives have IC50 up to about 30 µM;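 on IC50: cells exposed to compound for 48 hours before viability readout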)
[17] = hESC survival regulators, cell-based (AID 493140; call rule not given here;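 further: cells exposed to compounds for four days before counting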); conditions: human embryonic stem cell survival screen; stronger effect = higher value
[18] = inhibitors of Cryptococcus chitosan production, flow cytometry, Cibacron Brilliant Red staining (AID 1347148; call rule not given here;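 further: compound exposure lasted three days at 37 degrees C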); conditions: Cryptococcus neoformans chitosan, stronger effect = lower value; at 10 µM unless noted
[19] = modifiers of HSF1 nuclear foci, imaging, Selleck Cancer Library (AID 1347162; in the data active means plate-normalised HSF1 focus index below about 0.46); conditions: human cells, at 10 µM; SSMD: measured here: HSF1 foci SSMD mean; cell count: measured here: cell number; plate-normalised HSF1 focus index: stronger effect = lower value
[20] = ovarian cancer cell viability with rucaparib, profiling panel, oncology-focused library, rucaparib conditional (AID 1508598); conditions: patient-derived ovarian cancer cells, CellTiter-Glo viability, 144 h, stronger effect = lower value
[21] = stronger effect = lower value, cell number ratio, induced over uninduced
[22] = measured here: relative caspase fold change +Dox/-Dox
[23] = measured here: total cells with miR-34 induction, stronger effect = lower value
[24] = measured here: total cells without miR-34 induction
[25] = MELAS cybrid survival, CellTiter-Glo 48 h, stronger effect = higher value
[26] = Rieske KO mouse fibroblast survival, CellTiter-Glo 72 h

Cc1cccc(C#Cc2ccccc2)n1
0.0234: z-score [11, 26]
8900 and 6820 and 7820: cell count [9, 23]
inactive: period change [1] 0.065 h | inhibition [2] -1% | fluorescence ratio (interference) [3] 1 | remaining activity [4] 102% | outcome [5] | outcome [6] | outcome [7] | outcome [8] | fold change [9, 21] 1.16 and 0.932 and 0.863 | outcome [10] | z-score [11, 25] -0.0615 | z-score [12] 1.15 and 1.02
7690 and 7310 and 9060: cell count [9, 24]
0.95 and 0.499 and 0.79: fold change [9, 22]

O=C(c1ccc(Nc2nccc(-c3cc4ccccc4s3)n2)cc1)N1CCC(N2CCCC2)CC1
3590 and 394: cell count [9, 23]
active: AC50 [5] 23.5 µM | AC50 [6] 18.7 µM | AC50 [7] 8.33 µM | AC50 [14] 7.42 µM | AC50 [8] 18.7 µM | AC50 [15] 9.34 µM | IC50 [16] 9.34 µM
86.2%: viability [13]
3460 and 385: cell count [9, 24]
inactive: parasite load remaining [13] 27.7% | remaining activity [4] 98.9% | fold change [9, 21] 1.04 and 1.02 | z-score [11, 25] -0.0984 | z-score [12] -0.705
0.125: z-score [11, 26]
0.636 and 0.577: fold change [9, 22]

O=S(=O)(NCCNC/C=C/c1ccc(Br)cc1)c1cccc2cnccc12
active: survival [17] 202 | AC50 [7] 16.6 µM | AC50 [14] 23.5 µM | AC50 [15] 16.6 µM
inactive: period change [1] -0.05 h | parasite load remaining [13] 26.7% | remaining activity [4] 114% | outcome [16] | fold change [9, 21] 0.909 and 1.06 | fold fluorescence [18] 7.62 [at 112 µM] | z-score [12] -0.61
66.5%: viability [13]
2930 and 6810: cell count [9, 23]
3220 and 6450: cell count [9, 24]
1.15 and 1.08: fold change [9, 22]

C[C@H](NC(=O)Cc1cc(F)cc(F)c1)C(=O)N[C@H](C(=O)OC(C)(C)C)c1ccccc1
1.67: fold change [9, 22]
6880: cell count [19]
active: viability ([20]; at 0.313 µM, OCI-P5x cells, without rucaparib) 99% | viability ([20]; at 1.25 µM, OCI-P5x cells, with rucaparib 20 µM, 100% = cells with rucaparib alone) 84.1% | viability ([20]; at 1.25 µM, OCI-P5x cells, without rucaparib) 85.6% | viability ([20]; at 5 µM, OCI-P5x cells, with rucaparib 20 µM, 100% = cells with rucaparib alone) 75.1% | viability ([20]; at 5 µM, OCI-P5x cells, without rucaparib) 78.3%
8840: cell count [9, 24]
2.12: SSMD [19]
8110: cell count [9, 23]
inactive: remaining activity [4] 99.3% | outcome [5] | outcome [6] | outcome [15] | fold change [9, 21] 0.918 | plate-normalised HSF1 focus index [19] 1.11 | viability ([20]; at 0.000305 µM, OCI-C5x cells, with rucaparib 10 µM, 100% = cells with rucaparib alone) 103% | viability ([20]; at 0.000305 µM, OCI-C5x cells, without rucaparib) 116% | viability ([20]; at 0.000305 µM, OCI-P5x cells, with rucaparib 20 µM, 100% = cells with rucaparib alone) 110% | viability ([20]; at 0.000305 µM, OCI-P5x cells, without rucaparib) 111% | viability ([20]; at 0.00122 µM, OCI-C5x cells, with rucaparib 10 µM, 100% = cells with rucaparib alone) 103% | viability ([20]; at 0.00122 µM, OCI-C5x cells, without rucaparib) 117% | viability ([20]; at 0.00122 µM, OCI-P5x cells, with rucaparib 20 µM, 100% = cells with rucaparib alone) 109% | viability ([20]; at 0.00122 µM, OCI-P5x cells, without rucaparib) 107% | viability ([20]; at 0.00488 µM, OCI-C5x cells, with rucaparib 10 µM, 100% = cells with rucaparib alone) 108% | viability ([20]; at 0.00488 µM, OCI-C5x cells, without rucaparib) 126% | viability ([20]; at 0.00488 µM, OCI-P5x cells, with rucaparib 20 µM, 100% = cells with rucaparib alone) 106% | viability ([20]; at 0.00488 µM, OCI-P5x cells, without rucaparib) 111% | viability ([20]; at 0.0195 µM, OCI-C5x cells, with rucaparib 10 µM, 100% = cells with rucaparib alone) 103% | viability ([20]; at 0.0195 µM, OCI-C5x cells, without rucaparib) 119% | viability ([20]; at 0.0195 µM, OCI-P5x cells, with rucaparib 20 µM, 100% = cells with rucaparib alone) 110% | viability ([20]; at 0.0195 µM, OCI-P5x cells, without rucaparib) 102% | viability ([20]; at 0.0781 µM, OCI-C5x cells, with rucaparib 10 µM, 100% = cells with rucaparib alone) 115% | viability ([20]; at 0.0781 µM, OCI-C5x cells, without rucaparib) 117% | viability ([20]; at 0.0781 µM, OCI-P5x cells, with rucaparib 20 µM, 100% = cells with rucaparib alone) 107% | viability ([20]; at 0.0781 µM, OCI-P5x cells, without rucaparib) 101% | viability ([20]; at 0.313 µM, OCI-C5x cells, with rucaparib 10 µM, 100% = cells with rucaparib alone) 106% | viability ([20]; at 0.313 µM, OCI-C5x cells, without rucaparib) 125% | viability ([20]; at 0.313 µM, OCI-P5x cells, with rucaparib 20 µM, 100% = cells with rucaparib alone) 102% | viability ([20]; at 1.25 µM, OCI-C5x cells, with rucaparib 10 µM, 100% = cells with rucaparib alone) 116% | viability ([20]; at 1.25 µM, OCI-C5x cells, without rucaparib) 117% | viability ([20]; at 5 µM, OCI-C5x cells, with rucaparib 10 µM, 100% = cells with rucaparib alone) 120% | viability ([20]; at 5 µM, OCI-C5x cells, without rucaparib) 120% | z-score [12] 0.56

Source: PubChem BioAssay
